The values that follow come from the supplement of paper PMC6522484.

± gives the standard deviation of the averaged measurements.

For assay [1], the system named is DLD1. Kind of assay: cell viability (CellTiter-Glo) relative to plate median (fraction of plate median); higher = more viable cells. Particulars: 5 µM; treatment time 24 h; reporter: 7TFP. The gist of the method:
(§1)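 Stable lentiviral TCF/Wnt firefly luciferase reporters (7TFP or TCF4/Wnt) were present in the colorectal cancer cell lines used. These cells received library compounds at a final 5 µM for 24 h, and parallel plates were read for firefly luciferase or CellTiterGlo luminescence. Each well was normalised to the plate median, and the value reported is the mean of two independent replicates.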
On the technique in general: In ATP-based viability assays light output follows the ATP content of the culture.

The next assay relates to HCT116. The assay is described as above. Particulars: 5 µM; treatment time 24 h; reporter: TCF4/Wnt. The gist of the method:
as §1

The subject of assay [2] is SW480. The description is as above. The settings on record: 5 µM; treatment time 24 h; reporter: 7TFP. The gist of the method: as §1
Assay [3] relates to DLD1. Put plainly: TCF/Wnt firefly luciferase reporter signal relative to plate median (fraction of plate median); higher = higher Wnt reporter signal. The settings on record: 5 µM; treatment time 24 h; reporter: 7TFP. The gist of the method: as §1
(In a reporter assay the amount or activity of a reporter protein is the signal.)

The test system of assay [4] is SW480. Described as above. The settings on record: 5 µM; treatment time 24 h; reporter: 7TFP. The gist of the method:
as §1

Take `NC/C=C/C(=O)O`: the cell viability was 1.03 ± 0.088 in the assay with DLD1 [1], 1.01 ± 0.095 with HCT116 and 1 ± 0.068 with SW480 [2]. Moreover, the “TCF/Wnt firefly luciferase reporter signal” value is 0.965 ± 0.079 in the assay with DLD1 [3] and 1 ± 0.11 in the assay on SW480 [4].
For `O=C(O)c1c[nH]c2ccccc12` [Indole-3-carboxylic acid] the same measures were 0.977 ± 0.011, 0.868 ± 0.083, 0.9405 ± 0.005, 0.83 ± 0.12 and 0.968 ± 0.21.
For `COc1ccc(/C=C/C(=O)O)cc1OC` the same measures were 1.02 ± 0.045, 1.06 ± 0.16, 0.951 ± 0.083, 1.01 ± 0.021 and 0.984 ± 0.021.
For `COC(=O)c1c(OC)cc2c(c1C)Oc1c(Cl)c(OC(C)=O)c(Cl)c(C)c1C(=O)O2` the same measures were 0.935 ± 0.028, 1.02 ± 0.088, 0.9875 ± 0.0064, 1.03 ± 0.042 and 0.968 ± 0.02.
Turning to `CO[C@@]1(NC(=O)CSCC#N)C(=O)N2C(C(=O)O)=C(CSc3nnnn3C)CS[C@@H]21`, the cell viability in the assay on DLD1 [1] was 0.998 ± 0.031; in the assay with HCT116, 1.11 ± 0.057; with SW480 [2], 0.9035 ± 0.0021. Besides, the “TCF/Wnt firefly luciferase reporter signal” value in the assay on DLD1 [3] is 0.928 ± 0.023; in the assay with SW480 [4], 1.02.
For `CC1=NN(c2ccccc2)C(=O)C1` the same measures were 1.03 ± 0.054, 0.921 ± 0.021, 1.03 ± 0.06, 0.979 ± 0.14 and 1.01 ± 0.025.
For `CC(=O)Oc1cc2c(c(C)c1OC(C)=O)CC=C1[C@@]2(C)CC[C@@]2(C)C3C[C@](C)(C(=O)O)CC[C@]3(C)CC[C@]12C` (stereo not given in full) the same measures were 0.903 ± 0.12, 0.958 ± 0.16, 0.953 ± 0.081, 0.869 ± 0.064 and 0.898 ± 0.12.
For `O=C1NCC2(CCN(CCc3ccccc3)CC2)O1` the same measures were 0.8925 ± 0.0021, 1.06 ± 0.078, 0.963 ± 0.018, 1.05 ± 0.095 and 1.01 ± 0.062.
Take `CC(=O)N[C@@H](CC(=O)N[C@@H](CCC(=O)O)C(=O)O)C(=O)O`: the cell viability was 1.01 ± 0.014 in the assay on DLD1 [1], 1.055 ± 0.0071 with HCT116 and 0.925 ± 0.011 with SW480 [2]. Besides, the “TCF/Wnt firefly luciferase reporter signal” value in the assay on DLD1 [3] amounted to 0.958 ± 0.088; with SW480 [4], 0.988 ± 0.032.
For `CC1(C)Oc2ccc3ccc(=O)oc3c2CC1O` (stereo not given) the same measures were 0.993 ± 0.011, 1.01 ± 0.042, 1.07 ± 0.021, 0.996 ± 0.19 and 0.791 ± 0.089.
`COC(=O)c1c(C)cc(OC)cc1O`: the cell viability with DLD1 [1] was 0.99 ± 0.071; in the assay on HCT116 it was 1.03 ± 0.081; with SW480 [2] it was 0.951 ± 0.05. Moreover, the figures for the “TCF/Wnt firefly luciferase reporter signal” value in the assay on DLD1 [3] and in the assay on SW480 [4] were 0.885 ± 0.047 and 0.869 ± 0.08, respectively.
For `Cc1cccc2c3c(ccc12)C1=C(C(=O)C3=O)[C@@H](C)CO1` the same measures were 0.936 ± 0.1, 0.825 ± 0.011, 1.03 ± 0.014, 0.955 ± 0.15 and 1.08 ± 0.15.
For `O=C(/C=C/c1ccccc1)c1ccc(O)cc1O` the same measures were 1 ± 0.025, 0.984 ± 0.0071, 0.99 ± 0.028, 1.12 ± 0.071 and 1.07 ± 0.014.
Take `CCn1cc(C(=O)O)c(=O)c2cc(F)c(N3CCNCC3)nc21`: the cell viability in the assay with DLD1 [1] was 1.05 ± 0.064; with HCT116, 0.98 ± 0.071; in the assay on SW480 [2], 1.05 ± 0.083. The “TCF/Wnt firefly luciferase reporter signal” value was 1.065 ± 0.0071 in the assay with DLD1 [3] and 1.04 ± 0.028 in the assay on SW480 [4].
For `O=C(N[C@H](CO)[C@H](O)c1ccc([N+](=O)[O-])cc1)C(Cl)Cl` the same measures were 0.939 ± 0.013, 0.918 ± 0.14, 1.04 ± 0.042, 1.09 ± 0.085 and 1 ± 0.013.
